A short description of experiment [1]: P-glycoprotein substrates identified in KB-8-5-11 adenocarcinoma cell line, qHTS therapeutic library screen (AID 1346987). Further: nearly all actives have a fitted effect of over 65% in size. Further: potency means the concentration at half of the fitted maximal effect. A digest of the protocol:
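Compounds are pinned in dose-response onto KB-8-5-11 cells (500 cells/well, colchicine-free medium) and left 72 h at 37 degree C. CellTiter-Glo luminescence then yields AC50 values.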
On the technique in general: Quantitative high-throughput screening tests each substance at several concentrations.

Experiment [2] can be described thus: qHTS for Inhibitors of the Functional Ribonucleoprotein Complex (vRNP) of Lassa (LASV) Arenavirus: LASV Primary Screen - GLuc reporter signal (AID 1347082; calls by dose curve; tested in HEK293 reporter line; further: series mostly up to about 57 µM; nearly all actives have a fitted effect of over 60% in size).
Experiment [3] in a line: qHTS for Inhibitors of the Functional Ribonucleoprotein Complex (vRNP) of Lassa (LASV) Arenavirus: Viability assay - alamar blue signal for LASV Primary Screen (AID 1347083; calls by dose curve; tested in HEK293 reporter line; further: series mostly up to about 57 µM; nearly all actives have a fitted effect of over 80% in size).
Experiment [4] is described as follows: qHTS for Inhibitors of the Functional Ribonucleoprotein Complex (vRNP) of Lymphocytic Choriomeningitis Arenaviruses (LCMV): Viability assay - alamar blue signal for LCMV Primary Screen (AID 1347085; calls by dose curve; tested in HEK293 reporter line; further: series mostly up to about 57 µM; nearly all actives have a fitted effect of over 80% in size).
For experiment [5], the target named is Nucleoprotein (Lymphocytic choriomeningitis virus (strain Armstrong)) (UniProt P09992). In words: qHTS for Inhibitors of the Functional Ribonucleoprotein Complex (vRNP) of Lymphocytic Choriomeningitis Arenaviruses (LCMV): LCMV Primary Screen - GLuc reporter signal (AID 1347086; calls by dose curve; further: series mostly up to about 57 µM; nearly all actives have a fitted effect of over 70% in size).
Experiment [6] can be described thus: qHTS of pediatric cancer cell lines to identify multiple opportunities for drug repurposing: Primary screen for TC32 cells (AID 1347089). Further: nearly all actives have a fitted effect of over 60% in size. The gist of the method: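 Measured quantity: luminescence from CellTiter-Glo, reflecting metabolically active TC32 cells following 48 h of compound. Curves came straight from multi-point titrations, with 8 or 11 points in primary and 11 in confirmatory screening.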

Experiment [7] is described as follows: qHTS of pediatric cancer cell lines to identify multiple opportunities for drug repurposing: Primary screen for DAOY cells (AID 1347090). Further: series mostly up to about 46 µM; nearly all actives have a fitted effect of over 55% in size. A digest of the protocol: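 Cell viability, CellTiter-Glo luminescence; 500-1,000 cells/well, 8- or 11-point titration, 48 h compound exposure at 37 degrees C, 5% CO2. Controls: DMSO neutral, bortezomib 2.3 µM final as positive.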

A short description of experiment [8]: Natriuretic polypeptide receptor (hNpr1) antagonism - Pilot counterscreen GloSensor control cell line (AID 1347045; calls by dose curve; further: series mostly up to about 38 µM). The gist of the method: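 Control counterscreen: luciferase cGMP-biosensor HEK293 cells (no Npr1) received compound for 30 min at room temperature after GloSensor substrate loading. Luminescence was measured before and 20 min after soluble guanylyl cyclase activation by 50 uM nitroprusside.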

The target of experiment [9] is Atrial natriuretic peptide receptor 2 (Homo sapiens) (UniProt P20594). In words: Natriuretic polypeptide receptor (hNpr2) antagonism - Pilot subtype selectivity assay (AID 1347050; calls by dose curve). A digest of the protocol:
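Antagonist mode: compounds (LOPAC1280, seven 1:5 dilutions) added 30 min before 1 nM hNppC stimulation of hNpr2-HEK293 cGMP-sensor cells; luminescence read before and 20 min after agonist at ambient temperature.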

Experiment [10] has as its target T1, Tyrosine-protein phosphatase non-receptor type substrate 1 (Homo sapiens) + Leukocyte surface antigen CD47 (Homo sapiens) (UniProt P78324+Q08722). In words: CD47-SIRPalpha protein protein interaction - LANCE assay qHTS validation (AID 1347057; active means well fitted curve in the direction sought with a large enough effect in the signal ratio, with a control signal flat, not every such curve was filed as active; the % refers to the signal ratio; further: series mostly up to about 38 µM). The gist of the method:
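Inhibition of soluble CD47/SIRPalpha ectodomain association by titrated compounds, measured as 665/615 nm time-resolved FRET ratio after sequential 30 min room-temperature incubations.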

The target of experiment [11] is Parathyroid hormone/parathyroid hormone-related peptide receptor (Homo sapiens) (UniProt Q03431). In words: qHTS for PTHR1 Agonists: Optimization Screen against the NCGC LOPAC library (AID 1347079).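 Further: GloSensor cAMP luminescence in HEK-293 GP2 cells expressing human PTHR1 with IBMX.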 The gist of the method: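 HEK-293 GP2 cells, PTHR1 + GloSensor cAMP; 3000 cells/well, o/n. Luciferin + IBMX 0.5mM each (stock), 1 hr 37C. Cpd titration, 1 hr 37C. Lum after 15 min RT. Ctrl M-PTH(1-15) top 10uM.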

The nature of experiment [12]: NS1 protein of Zika virus - qHTS assay to identify small molecule inhibitors in human HEK 293 cells (AID 1347053). Further: series mostly up to about 46 µM; nearly all actives have a fitted effect of over 55% in size. The gist of the method: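 Readout was TR-FRET using paired anti-NS1 antibodies after 24 h infection of HEK 293 cells with ZIKV MR766 (MOI = 0.5). Compound preceded virus by 1 h; reduced signal reflects lower NS1 expression.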
Experiment [13] has as its target T1, Tyrosine-protein phosphatase non-receptor type substrate 1 (Homo sapiens) + Leukocyte surface antigen CD47 (Homo sapiens). In words: CD47-SIRPalpha protein protein interaction - HTRF assay qHTS validation (AID 1347058; active means well fitted curve in the direction sought with a large enough effect in the signal ratio, not every such curve was filed as active; the % refers to the signal ratio; further: series mostly up to about 38 µM). The gist of the method: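 Soluble extracellular domains (6His-CD47, Avi-tag-biotinylated SIRPalpha) in PBS pH 7.4 with 0.05% IGEPAL CA-630. Compounds were preincubated 30 min at RT with CD47 and anti-His-Eu, then SIRPalpha and SAV-XL665 were added. TR-FRET 665/615 ratio.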

Experiment [14] shares this target. In words: CD47-SIRPalpha protein protein interaction - Alpha assay qHTS validation (AID 1347059).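 Further: bead proximity luminescence from CD47 binding SIRPalpha after compound preincubation with SIRPalpha.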 The gist of the method: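 AlphaScreen signal between CD47-His (12.5 nM) and biotin-SIRPalpha (25 nM) soluble extracellular domains, bead-captured via Ni-NTA and streptavidin. Compounds, in 7-point titrations, met SIRPalpha 30 min before CD47; PBS pH 7.4 with 0.05% IGEPAL.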

Each structure is given as a SMILES string. Where “and” joins values, the source holds several entries; their conditions need not be identical. Identical values can stand only once. Records with an inconclusive call do not appear. Calls of active or inactive are those of the source. Unless noted, the call rests on the fitted dose curve; in most records, active means well fitted curve in the direction sought with a large enough effect; inconclusive means small, poorly fitted or top-dose-only effect, or another doubt; inactive means no such curve, though single readings can be large; an effect the other way counts as inactive or inconclusive.

T1 sequence (P78324 whole entry, looked up, the tested form may be a part): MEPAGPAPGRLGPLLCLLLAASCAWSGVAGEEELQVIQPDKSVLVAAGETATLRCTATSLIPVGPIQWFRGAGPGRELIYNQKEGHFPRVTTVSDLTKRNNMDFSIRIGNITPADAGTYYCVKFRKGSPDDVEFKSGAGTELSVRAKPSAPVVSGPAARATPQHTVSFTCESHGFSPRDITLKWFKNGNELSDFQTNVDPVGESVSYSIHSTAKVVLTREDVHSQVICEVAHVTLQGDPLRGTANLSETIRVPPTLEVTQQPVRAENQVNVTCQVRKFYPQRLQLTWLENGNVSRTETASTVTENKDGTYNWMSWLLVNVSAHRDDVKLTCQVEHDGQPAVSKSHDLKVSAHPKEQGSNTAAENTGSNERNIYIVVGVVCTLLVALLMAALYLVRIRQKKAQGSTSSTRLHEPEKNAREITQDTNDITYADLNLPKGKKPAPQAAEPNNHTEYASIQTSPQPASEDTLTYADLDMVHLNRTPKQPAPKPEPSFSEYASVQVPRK
T1 sequence (Q08722 whole entry, looked up, the tested form may be a part): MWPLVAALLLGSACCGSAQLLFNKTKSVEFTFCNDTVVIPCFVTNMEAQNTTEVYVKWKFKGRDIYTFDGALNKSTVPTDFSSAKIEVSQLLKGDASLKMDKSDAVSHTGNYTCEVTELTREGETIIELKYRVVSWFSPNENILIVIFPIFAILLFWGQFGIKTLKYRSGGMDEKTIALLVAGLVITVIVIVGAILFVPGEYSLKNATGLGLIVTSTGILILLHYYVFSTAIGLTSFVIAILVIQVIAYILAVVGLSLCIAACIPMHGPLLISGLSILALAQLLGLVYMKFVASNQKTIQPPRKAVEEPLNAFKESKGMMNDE
Chain of Nucleoprotein (Lymphocytic choriomeningitis virus (strain Armstrong)) (P09992 whole entry, looked up): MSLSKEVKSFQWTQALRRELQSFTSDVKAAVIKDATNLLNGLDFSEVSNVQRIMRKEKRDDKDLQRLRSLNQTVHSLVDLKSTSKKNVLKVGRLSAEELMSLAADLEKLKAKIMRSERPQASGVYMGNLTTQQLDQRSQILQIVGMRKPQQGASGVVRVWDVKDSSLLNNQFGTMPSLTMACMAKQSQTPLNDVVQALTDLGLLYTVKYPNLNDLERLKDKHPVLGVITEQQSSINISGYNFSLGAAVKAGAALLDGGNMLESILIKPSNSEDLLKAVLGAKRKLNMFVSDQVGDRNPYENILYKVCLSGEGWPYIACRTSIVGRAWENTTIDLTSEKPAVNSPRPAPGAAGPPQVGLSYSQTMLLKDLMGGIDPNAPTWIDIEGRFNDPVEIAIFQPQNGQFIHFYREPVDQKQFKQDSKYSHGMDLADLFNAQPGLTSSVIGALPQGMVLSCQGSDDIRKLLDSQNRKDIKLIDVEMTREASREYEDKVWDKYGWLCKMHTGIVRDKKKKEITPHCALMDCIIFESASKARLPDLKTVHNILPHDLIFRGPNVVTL
Chain of Atrial natriuretic peptide receptor 2 (Homo sapiens) (P20594 whole entry, looked up): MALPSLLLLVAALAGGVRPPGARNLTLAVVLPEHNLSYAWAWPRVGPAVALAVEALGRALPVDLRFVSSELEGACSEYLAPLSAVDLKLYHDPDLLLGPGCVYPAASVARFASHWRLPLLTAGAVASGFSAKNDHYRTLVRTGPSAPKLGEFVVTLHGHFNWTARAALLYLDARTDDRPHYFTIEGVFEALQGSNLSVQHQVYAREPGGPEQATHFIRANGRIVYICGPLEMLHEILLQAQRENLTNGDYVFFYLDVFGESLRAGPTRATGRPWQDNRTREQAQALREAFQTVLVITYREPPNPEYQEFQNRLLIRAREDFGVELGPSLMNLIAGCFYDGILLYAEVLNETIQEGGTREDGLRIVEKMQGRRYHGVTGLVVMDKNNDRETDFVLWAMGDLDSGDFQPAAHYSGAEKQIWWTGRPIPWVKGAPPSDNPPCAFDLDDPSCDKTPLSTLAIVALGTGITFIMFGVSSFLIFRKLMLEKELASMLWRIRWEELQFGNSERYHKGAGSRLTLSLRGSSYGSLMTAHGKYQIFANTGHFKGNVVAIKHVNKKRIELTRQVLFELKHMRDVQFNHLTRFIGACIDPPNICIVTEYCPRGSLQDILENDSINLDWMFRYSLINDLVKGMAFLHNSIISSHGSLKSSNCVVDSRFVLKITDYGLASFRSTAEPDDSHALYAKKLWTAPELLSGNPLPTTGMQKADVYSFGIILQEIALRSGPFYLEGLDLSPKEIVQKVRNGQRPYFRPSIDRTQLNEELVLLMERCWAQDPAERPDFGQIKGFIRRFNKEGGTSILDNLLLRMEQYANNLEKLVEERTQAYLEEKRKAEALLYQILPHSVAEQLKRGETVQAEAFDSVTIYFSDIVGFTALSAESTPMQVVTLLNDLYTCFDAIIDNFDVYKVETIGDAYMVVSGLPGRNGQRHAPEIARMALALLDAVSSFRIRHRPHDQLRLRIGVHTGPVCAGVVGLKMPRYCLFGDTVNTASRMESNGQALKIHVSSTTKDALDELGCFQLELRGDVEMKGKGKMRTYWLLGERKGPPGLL
Chain of Parathyroid hormone/parathyroid hormone-related peptide receptor (Homo sapiens) (Q03431 whole entry, looked up): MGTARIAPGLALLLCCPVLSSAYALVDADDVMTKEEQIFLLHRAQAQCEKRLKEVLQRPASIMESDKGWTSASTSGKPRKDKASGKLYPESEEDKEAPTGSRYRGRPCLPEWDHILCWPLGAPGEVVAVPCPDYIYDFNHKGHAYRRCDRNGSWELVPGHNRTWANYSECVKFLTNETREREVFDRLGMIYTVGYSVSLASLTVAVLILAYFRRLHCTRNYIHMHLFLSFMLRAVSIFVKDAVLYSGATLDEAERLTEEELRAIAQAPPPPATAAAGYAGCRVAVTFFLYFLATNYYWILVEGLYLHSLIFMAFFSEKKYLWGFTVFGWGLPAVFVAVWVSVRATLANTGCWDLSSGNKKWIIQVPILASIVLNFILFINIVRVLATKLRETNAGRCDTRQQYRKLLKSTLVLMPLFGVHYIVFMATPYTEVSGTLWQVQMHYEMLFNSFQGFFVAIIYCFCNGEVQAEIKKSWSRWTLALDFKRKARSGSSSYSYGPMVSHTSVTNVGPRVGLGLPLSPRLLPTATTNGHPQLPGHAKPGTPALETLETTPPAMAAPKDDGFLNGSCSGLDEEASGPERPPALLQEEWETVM

Consider `CC(=O)Nc1cc([As](=O)(O)O)ccc1O`, for which the Potency entry in experiment [1], in [2], in experiment [3], in experiment [4], in experiment [5] and in [6] was “inactive” each time. The Potency entry in experiment [7] was “inactive”.
Take `COc1cc([C@@H]2c3cc4c(cc3[C@H](O)[C@H]3COC(=O)[C@H]23)OCO4)cc(OC)c1OC`: the Potency entry in [2] is “inactive”.
With `CCOC(=O)C1(c2ccccc2)CCN(CCC(C#N)(c2ccccc2)c2ccccc2)CC1`, in experiment [1], the Potency is 9.2 µM (active) and 15.8 µM (active). In addition, the Potency entry in experiment [3] is “inactive”.
Turning to `CC(C)(C)CC(C)(C)c1ccc(O)cc1`, the Potency result in experiment [1], in experiment [2], in experiment [3], in [4], in experiment [5] and in [6] was “inactive” in each case.
Take `C=C1CC[C@@]2(O)[C@H]3Cc4ccc(O)c5c4[C@@]2(CCN3CC2CC2)[C@H]1O5`: the Potency entry in experiment [1], in experiment [2], in experiment [3], in experiment [4], in experiment [5] and in [6] was “inactive” throughout. In addition, the Potency result in experiment [7] was “inactive”.
Regarding `O=c1[nH]cc(F)c(=O)[nH]1`, the Potency result in [2] and in experiment [3] was “inactive” each time.
On to `O=C(NC(O)C(Cl)(Cl)Cl)NC(O)C(Cl)(Cl)Cl` (stereo not drawn), for which the Potency entry in experiment [1], in experiment [2], in experiment [3], in experiment [4], in [5] and in experiment [6] was “inactive” in each case. In addition, the Potency entry in experiment [7] was “inactive”.
`COC(=O)C1=C(C)NC(C)=C(C(=O)OCCN(C)Cc2ccccc2)C1c1cccc([N+](=O)[O-])c1` (stereo not drawn): the Potency entry in experiment [2] is “inactive”.
On to `CC[N+]1(C)CCCC(OC(=O)C(O)(c2ccccc2)c2ccccc2)C1` (stereo not drawn), for which the Potency entry in experiment [1], in [2], in experiment [3], in [4], in experiment [5] and in experiment [6] was “inactive” in each case. Besides, the Potency result in experiment [7] is “inactive”.
In the case of `CCC(C(N)=O)N1CCCC1=O` (stereo not drawn), the Potency entry in [1], in [2], in [3], in experiment [4], in [5] and in [6] was “inactive” throughout. Further, the Potency result in experiment [7] was “inactive”.
With `CN1C[C@H](CNC(=O)OCc2ccccc2)C[C@@H]2c3cccc4c3c(cn4C)C[C@H]21`, the Potency entry in [8], in [9], in experiment [2], in experiment [3], in [4] and in experiment [5] was “inactive” throughout. For the same molecule, the Potency entry in experiment [6] and in experiment [7] was “inactive” throughout. Also, the result in experiment [10] and in [11] was inactive.
Take `CCC(COC(=O)c1cc(OC)c(OC)c(OC)c1)(c1ccccc1)N(C)C` (stereo not drawn): the Potency entry in experiment [12], in experiment [2], in experiment [3], in [4], in experiment [5] and in experiment [6] was “inactive” in each case.
On to `C=CCN1CC[C@]23c4c5ccc(O)c4O[C@H]2C(=O)CC[C@@]3(O)[C@H]1C5`, for which the Potency entry in experiment [1], in experiment [2], in experiment [3], in [5] and in experiment [6] was “inactive” in each case.
For the molecule `CN(C)c1nc(N(C)C)nc(N(C)C)n1`, the Potency result in experiment [2] was “inactive”.
Take `CN(C)CCCN1c2ccccc2Sc2ccc(Cl)cc21`: in experiment [2], the Potency result was “inactive”.
The same measure, in the same setting: with `CCC(C)(C)C(=O)O[C@H]1C[C@@H](C)C=C2C=C[C@H](C)[C@H](CC[C@@H]3C[C@@H](O)CC(=O)O3)[C@H]21` the entry was “inactive”.
On to `C#CCOC(C(=O)OCCN(C)C)(c1ccccc1)c1ccccc1`, for which the Potency result in [1], in [2], in [3], in experiment [4], in experiment [5] and in experiment [6] was “inactive” each time. Further, the Potency entry in [7] was “inactive”.
With `CO[C@]12CC[C@@]3(C[C@@H]1[C@](C)(O)C(C)(C)C)[C@@H]1Cc4ccc(O)c5c4[C@@]3(CCN1CC1CC1)[C@H]2O5`, the Potency entry in experiment [2] and in experiment [3] was “inactive” throughout.
For `CC(=O)[C@H]1CC[C@H]2[C@@H]3CC[C@H]4C[C@H](O)CC[C@]4(C)[C@H]3C(=O)C[C@]12C`, the Potency entry in experiment [8], in [9], in experiment [12], in experiment [2], in experiment [3] and in experiment [4] was “inactive” each time. Besides, the Potency entry in [5], in experiment [6] and in experiment [7] was “inactive” in each case. Besides, the outcome in experiment [10], in [13], in experiment [14] and in experiment [11] was inactive.
`CN(C)C(=O)C(CCN1CCC(O)(c2ccc(Cl)cc2)CC1)(c1ccccc1)c1ccccc1`: the Potency entry in experiment [2] and in experiment [3] was “inactive” throughout.
Turning to `CC(C)C(=O)Nc1ccc([N+](=O)[O-])c(C(F)(F)F)c1`, the Potency result in experiment [2], in experiment [3] and in experiment [4] was “inactive” in each case.
Regarding `O=C1OCCN1/N=C/c1ccc([N+](=O)[O-])o1`, the Potency result in [2], in experiment [3] and in [4] was “inactive” in each case.
Consider `CC[C@@H](CO)NCCN[C@@H](CC)CO`, for which the Potency result in experiment [2], in [3], in [4] and in [5] was “inactive” throughout.
Turning to `CCCCNc1ccc(C(=O)OCCOCCOCCOCCOCCOCCOCCOCCOCCOC)cc1`, the Potency result in [2], in experiment [3], in experiment [4] and in [5] was “inactive” in each case.
Regarding `O[C@@H]1CO[C@H]2[C@@H]1OC[C@@H]2O`, the Potency result in experiment [2], in experiment [3], in [4] and in experiment [5] was “inactive” each time.

Values taken from PubChem BioAssay (NCATS).
